# aSyn UTR act – Activators via SNCA 5'UTR binding, MLPCN. alpha-synuclein 5'UTR reporter, activators screen. activity score, % (tested at 7.5 µM), hits read low. 300,000 compounds, 7.1% hits. AID 1814; in the data active = activity score below about -60%
# * = called active by the depositor. A selection follows.
SMILES,aSyn UTR act
CN(/N=C/c1ccc(N(C)C)cc1)C1=NS(=O)(=O)c2ccccc21,-97*
Cc1cc(-n2c(C)cc(C(=O)CCl)c2C)no1,119
Nc1c(C(=O)Nc2ccc(Cl)cc2)oc2ccccc12,-253*
O=C(OCc1nnc(-c2ccccc2)o1)C12CC3CC(CC(Br)(C3)C1)C2,-105*
Cc1cccc2sc(NNC(=O)c3ccc(S(=O)(=O)N4CCc5ccccc5C4)cc3)nc12,67
COc1ccccc1CN1CC(C(=O)N2CCCCO2)CCC1=O (stereo not drawn),-77*
CCC1(C)Cc2ccccc2-c2nc(NCCO)n(-c3ccc(C)cc3)c(=O)c21 (stereo not drawn),-63*
O=C(N/N=C/c1c[nH]c2ccccc12)c1sc2ccccc2c1Cl,-69*
Cc1cc(C(=O)NCCC2=CCCCC2)no1,-81*
CCOc1ccc2c(c1)C(C)=CC(C)(C)N2S(=O)(=O)c1ccc(NC(C)=O)cc1,70
CC1CCN(C(=O)c2ccc3c(Cl)c4c(nc3c2)CCCC4)CC1,-71*
Cc1ccc(-c2cc(-c3c(C)nn(C)c(=O)c3N)[nH]n2)cc1,-110*
Cc1cccc(NC(=O)c2ccc(C(=O)c3ccccc3)o2)c1,-156*
CCCC(=O)NC(=S)Nc1nc(-c2ccc(OC)cc2)cs1,-65*
O=C1c2ccccc2C(=O)N1CCOc1ccccc1,-96*
O=[N+]([O-])c1ccc(Cl)c(/C=N/NC(=S)Nc2ccccc2)c1,-79*
Cc1ccc(-c2nc(-c3ccccn3)no2)cc1,99
COc1ccc(NC(=O)Nc2ncccc2C)cc1,-157*
CC(=O)Nc1ccc(/C=C/c2ccc3cccc([N+](=O)[O-])c3n2)cc1,-112*
CCOC(=O)c1[nH]c2ccccc2c1NC(=S)Nc1ccccc1,-70*
COc1ccc(-c2cn3c(n2)CCC3)cc1,-91*
Cc1ccc2nc(SCC(=O)N3CCCC3)[nH]c2c1,-129*
c1ccc(-c2nc(-c3cccnc3)n[nH]2)cc1,-85*
CCN=C1S/C(=C\c2ccc(-c3cccc(C(=O)O)c3)o2)C(=O)N1CC,-69*
CCc1ccc(NC(=O)C2C3C=CC(C4CC34)C2C(=O)O)cc1 (stereo not drawn),-74*
SMILES,aSyn UTR act
Oc1[nH]c2c(Cl)cc(Cl)cc2c1N=NC(=S)NCC1CCCO1 (stereo not drawn),79
Cc1nc(-c2ccccc2)sc1-c1ccnn1C,-111*
Cn1cc(Cl)c(C(=O)Nc2nccs2)n1,-72*
CCOC(=O)CSc1nc(-c2ccncc2)ccc1C#N,-138*
Oc1ccc(Nc2nc(N3CCCC3)c3ccccc3n2)cc1,-579*
CN(C)/C=C1/C(=O)N(c2ccc([N+](=O)[O-])cc2)N=C1c1ccccc1,-115*
CCNC(=O)O/N=C(\C)c1sc(-c2ccc(Cl)cc2)nc1C,-77*
CNC(=S)Nc1cccc(C(=O)OC)c1,-91*
Clc1ccccc1CSc1ncn(-c2ccccc2)n1,-185*
O=c1cc(-c2cccc(Cl)c2)oc2cccc(O)c12,-124*
COc1cccc(/C=C/c2ccc3cccc(O)c3n2)c1OC,-74*
Cc1cccc2cc(C#N)c(SCC(=O)N3CC(=O)Nc4ccccc43)nc12,110
COc1ccc(/C(=N/Nc2ncnc3ccccc23)C(=O)O)cc1,-79*
CCN(CC)c1cc(C)c2cc(NC(=O)c3cccs3)ccc2n1,-65*
COc1ccc(-n2cnc3cc(NCc4cccs4)ccc32)cc1,-69*
CN(C)CCCNc1c2ccccc2nc2ccccc12,71
N#C/C(=N\Nc1ccc(Cl)c(Cl)c1)C(=O)C1CC1,-97*
CSc1nc(O)c(/C=C2\C=Nc3ccccc32)[nH]1,-221*
Cc1ccc(-n2nc3ccc(NC(=O)/C=C/c4ccco4)cc3n2)cc1,-202*
COc1ccc(NC(=O)c2ccc3c(c2)OCO3)cc1[N+](=O)[O-],-192*
Cc1cccc(NC(=O)c2ccc(NCC3CCCO3)c([N+](=O)[O-])c2)c1 (stereo not drawn),-64*
Cc1ccc(CNC(=O)Nc2cccs2)cc1,-115*
Fc1ccccc1-c1csc(-c2cccnc2)n1,-105*
O=C(COC(=O)c1ccc(Cl)nc1)c1ccc2c(c1)OCCO2,-71*
N#C/C(=C/c1cccs1)c1nc2ccccc2[nH]1,-201*
SMILES,aSyn UTR act
Cc1ccc2nc(CSc3nc(C)ccc3C#N)[nH]c2c1,79
CC(=O)CSc1nc2ccccc2o1,-75*
Cc1ccsc1/C=N/Nc1nc2ccccc2[nH]1,-213*
Cc1ccc(CN2CCN(CC(=O)N/N=C/c3ccccc3F)CC2)cc1,-63*
COc1ccc(/C=N/Nc2nc(Nc3ccccc3)nc(N3CCCCC3)n2)cc1OC,-111*
COc1ccc2nc(SCC(=O)NC3CC3)c(C#N)cc2c1,-68*
COCc1nc2oc3ccc(F)cc3c(=O)c2cc1C(=O)OC,-108*
O=C1OC(/C(=C\Nc2cc(Cl)ccc2O)[N+](=O)[O-])c2ccccc21 (stereo not drawn),-102*
COCCn1c(C)cc(C(=O)COC(=O)c2n[nH]c3ccccc23)c1C,81
C[n+]1cc[nH]c1SCC(=O)c1ccccc1,-72*
Cc1cc(/C=C(\C#N)C(=O)NCC2CCCO2)c(C)n1-c1ccc(Cl)cc1 (stereo not drawn),-267*
Cc1cccc(Nc2nc(N)nc(CSC(=S)N3CCOCC3)n2)c1,-108*
COC(=O)c1c(NC(=O)c2ccc([N+](=O)[O-])o2)sc2c1CCN(C(C)C)C2,105
CC1CCC(NC(=O)Cn2cc3c(n2)CCCC3)CC1 (stereo not drawn),-157*
COc1cccc2cc(C(=O)c3ccccc3)oc12,-132*
COCCCNC(=O)Cn1nnc(-c2ccc(NC(=O)c3ccccc3F)cc2)n1,-95*
Cc1c(C(=O)Oc2cccc3ccccc23)cnn1-c1ccccc1,-65*
c1ccc(-c2ccc(SCc3cccnc3)nn2)nc1,-75*
Cc1ccn2c(NC3CCCC3)c(-c3cccs3)nc2c1,-116*
CC(C)(C)c1ccc(C(=O)NCC(=O)N2CCCC2)cc1,-74*
O=C(NCC1CCCN(C(=O)c2cscn2)C1)c1ccccc1Cl (stereo not drawn),-78*
Cn1ccnc1SCC(=O)c1ccc2ccccc2c1,-71*
Cc1ccc2[nH]c(C)c(/C=N/Nc3nc4ccccc4s3)c2c1,-140*
CCCC(C)NC(=O)c1ccc(-c2ccccc2)cc1 (stereo not drawn),-109*
Cc1cccc(NC(=O)Nc2ccc3c(c2)CCC3)c1,-116*
SMILES,aSyn UTR act
Nc1nonc1-n1nnc(C(=O)N/N=C/c2cc(Br)ccc2O)c1CNc1ccccc1,70
CCC(CC)C(=O)Nc1cccc(C(=O)NCCc2ccccc2)c1,-64*
Clc1ccc(-c2csc(-c3cccnc3)n2)s1,-70*
O=[N+]([O-])c1cccc(/C=N/Nc2cc(N3CCOCC3)ncn2)c1,-90*
COC(=O)c1cc(Cl)c(NC(=O)c2cc3ccccc3o2)cc1OC,-154*
O=C(CSc1ccc(F)cc1)Nc1ccccc1Br,-75*
